# This is a sample that favours compounds with a hit; in the whole collection about 1.6% have one here.
# KCNQ2 block: rat KCNQ2 potassium channel inhibitors, primary screen, cell-based, CHO-K1, FluxOR thallium flux, B-score. Potassium voltage-gated channel subfamily KQT member 2 (Rattus norvegicus), O88943. 20 min; active compounds read low. B-score at 10 µM. 310,000 compounds, 1.1% hits;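 active = fluorescence ratio B-score at most minus 3 library SDs, with starting brightness B-score within 2 library SDs, cut at about -5.5 in these data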
# KCNQ2 pot: potentiators of rat KCNQ2 potassium channel; AID 2239, 2010; Potassium voltage-gated channel subfamily KQT member 2 (Rattus norvegicus), O88943; CHO-K1 KCNQ2, FluxOR thallium flux fluorescence; active compounds read high; 310,000 compounds, 0.54% hits; B-score at 10 µM;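 active = fluorescence ratio B-score at least 3 SD of library B-scores, with initial fluorescence B-score within 3 of them, cut at about 5.3 in these data; same plate scores as AID 2156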;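 also: B-score of peak minus minimum over baseline fluorescence ratio after K+ and Tl+ stimulus; positive B-score means potentiation of KCNQ2 with more thallium influx and brighter signal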
# Kir21 conf inh: mouse Kir2.1 channel blockers, retest, confirmation, cell-based, FluxOR thallium flux, duplicate. Tl flux remaining, % of negative control (active compounds read low), % at 10 µM. 2,300 compounds, 41% hits. Kir2.1-expressing cells, FluxOR thallium flux fluorescence; active compounds read low. shares compounds with KCNQ2 pot. AID 2032, 2009;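 active = Primary-screen hit whose thallium flux fell at least 3 control SD below untreated wells in both duplicates, with normal baseline fluorescence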
# HEK293 ctr: parental HEK293 activity in Kir2.1 inhibitor counter-screen | shares compounds with KCNQ2 pot | AID 2105 | FluxOR signal as % of negative control (100 = no effect), % at 10 µM | parental HEK293 cells, FluxOR thallium flux fluorescence; 0% = unstimulated blank wells | 2,300 compounds, 19% hits;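 active = dye signal at least 3 control SD above or below untreated wells in both duplicates, raw fluorescence within 3, either direction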;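 also: percent is based on the flux ratio of peak minus minimum fluorescence over baseline F0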
# CHO-K1 Tl ctr: nonspecific thallium flux increase in parental CHO-K1, confirmation, counter-screen for KCNQ2 potentiator project, cell-based, FluxOR thallium flux, duplicate; shares compounds with KCNQ2 pot; parental CHO-K1 cells, FluxOR thallium flux fluorescence; zero = vehicle mean+3SD, 100% = vehicle-minus-blank window; activity increase over 3SD of controls, % at 10 µM; 1,200 compounds, 43% hits; AID 2282, 2010;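 active = signal rise of at least 3 SD above the untreated control mean, in both duplicate wells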;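 also: counter screen of KCNQ2 potentiator hits so any rise reflects channel-independent effects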
# KCNQ1 sel pot: human KCNQ1 channel potentiation off-target, confirmation, selectivity assay for KCNQ2 potentiator project, cell-based, CHO, FluxOR thallium flux. activation over 3SD threshold, % at 10 µM. AID 2283, 2010. 1,200 compounds, 28% hits. CHO KCNQ1 stable, FluxOR thallium flux fluorescence; beyond 3SD, as % of vehicle-control signal. shares compounds with KCNQ2 pot;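 active = fluorescence ratio rise of at least 3 SD of vehicle wells above their mean, in both replicate wells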
# KCNQ2 pot conf: rat KCNQ2 channel potentiators, confirmation, cell-based, CHO, FluxOR thallium flux, duplicate; shares compounds with KCNQ2 pot; CHO-KCNQ2 cells, FluxOR thallium flux fluorescence; potentiation, less the hit threshold, % at 10 µM; 1,200 compounds, 68% hits; AID 2287, 2010;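 active = fluorescence ratio rising 3 SD or more over the vehicle control mean in both replicates, plus primary screen hit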;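 also: peak minus minimum thallium fluorescence divided by baseline after K/Tl stimulus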
# Kir2-1 sel: mouse Kir2.1 channel activation off-target, confirmation, selectivity assay for KCNQ2 potentiator project, cell-based, HEK293, FluxOR thallium flux. shares compounds with KCNQ2 pot. HEK293 Kir2.1, FluxOR thallium flux fluorescence. activity over 3SD threshold, % at 10 µM. 1,200 compounds, 2% hits. AID 2345, 2010;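 active = fluorescence ratio rise of at least 3 SD above the vehicle-control mean, seen in both replicates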
# KCNQ2 W236L pot: potentiators of retigabine-insensitive KCNQ2 W236L, mechanism study for KCNQ2 potentiator project, cell-based, rat KCNQ2 W236L, CHO, automated patch clamp. shares compounds with KCNQ2 pot. automated patch clamp current. current increase over 3SD of negative controls (%), active compounds read high, % at 25 µM. 940 compounds, 10% hits;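 active = current increase at least 3 SD of the untreated controls above them in both duplicate recordings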
# Numbers stand for hits; n = inactive; x = no result given.
SMILES,KCNQ2 block,KCNQ2 pot,Kir21 conf inh,HEK293 ctr,others
CC(NCc1ccc(Cl)cc1)C(O)c1ccccc1 (configuration not stated),n,x,21.5%,73.0%,
CCC(=O)c1cn(Cc2ccccc2)c2ccccc12,n,n,x,x,
CC(NCc1ccc(Cl)cc1Cl)C(O)c1ccccc1 (configuration not stated),n,x,15.5%,n,
COc1ccc(OC)c(CN2CCN(C(=O)Cc3ccccc3)CC2)c1,n,n,x,x,
CCOc1ccc(Br)c(C2(O)CC(C)N(C)CC2C)c1 (configuration not stated),n,n,x,x,
O=c1cccc2n1CC1CC2CN(c2nc(N3CCCCC3)nc(N3CCCCC3)n2)C1 (configuration not stated),n,x,x,x,
CC(NCc1cccc(Cl)c1Cl)C(O)c1ccccc1 (configuration not stated),n,x,x,x,
CC/C(=C\C=C\[C@@H]1C=C[C@@H]2CCC[C@H]2[C@@H]1C(=O)c1ccc[nH]1)[C@@H]1O[C@@H]([C@@H](C)C(=O)O)CC[C@@H]1C,n,28,x,x,CHO-K1 Tl ctr=n;KCNQ1 sel pot=n;KCNQ2 pot conf=74.2;Kir2-1 sel=n;KCNQ2 W236L pot=n
CN(C)CCOC(=O)c1cn(Cc2ccccc2)c2ccccc12,n,x,52.5%,n,
CC1CCCCN1C(=O)Cn1cc(C=C2C(=O)N(C)C(=O)N(C)C2=O)c2ccccc21 (configuration not stated),n,n,x,x,
CCOc1c(Cl)cc(CNC(C)C(O)c2ccccc2)cc1OC (configuration not stated),n,x,x,x,
Oc1cccc2nc3ccccc3nc12,n,12.4,n,n,CHO-K1 Tl ctr=n;KCNQ1 sel pot=n;KCNQ2 pot conf=7.1;Kir2-1 sel=n;KCNQ2 W236L pot=n
N#CCCn1cc(C(=O)Nc2ccc(F)cc2)c(-c2ccccc2)n1,n,x,x,x,

# Screening data as filed in PubChem.
